We go through 46 sequences from the supplement of paper PMC3545927.

Some of the results follow. The true hit rate is not given.

This assay deals with furin, P09958. The assay is described as follows: furin cleavage Z-score vs untreated control; higher = more cleavage, active = 3.5 or more, inactive = 1 or less, 8 variable residues between constant flanks. The gist of the method: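 Cleavage by purified furin was measured on 8-mer peptides fused to a cDNA oligonucleotide and held on magnetic beads by their N-terminus. Reactions (0.01 ml, 1:10 enzyme:substrate) ran 7.5, 15 or 30 min in 50 mM HEPES pH 7.5 with CaCl2 and NaCl. Released DNA was adapter-tagged by PCR and sequenced, with read counts giving abundance. Log counts versus furin-free reactions were lowess-adjusted and scaled by median absolute deviation to give the cleavage Z-score.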
Chain of furin, P09958 (P09958 whole entry, the tested form may be a part): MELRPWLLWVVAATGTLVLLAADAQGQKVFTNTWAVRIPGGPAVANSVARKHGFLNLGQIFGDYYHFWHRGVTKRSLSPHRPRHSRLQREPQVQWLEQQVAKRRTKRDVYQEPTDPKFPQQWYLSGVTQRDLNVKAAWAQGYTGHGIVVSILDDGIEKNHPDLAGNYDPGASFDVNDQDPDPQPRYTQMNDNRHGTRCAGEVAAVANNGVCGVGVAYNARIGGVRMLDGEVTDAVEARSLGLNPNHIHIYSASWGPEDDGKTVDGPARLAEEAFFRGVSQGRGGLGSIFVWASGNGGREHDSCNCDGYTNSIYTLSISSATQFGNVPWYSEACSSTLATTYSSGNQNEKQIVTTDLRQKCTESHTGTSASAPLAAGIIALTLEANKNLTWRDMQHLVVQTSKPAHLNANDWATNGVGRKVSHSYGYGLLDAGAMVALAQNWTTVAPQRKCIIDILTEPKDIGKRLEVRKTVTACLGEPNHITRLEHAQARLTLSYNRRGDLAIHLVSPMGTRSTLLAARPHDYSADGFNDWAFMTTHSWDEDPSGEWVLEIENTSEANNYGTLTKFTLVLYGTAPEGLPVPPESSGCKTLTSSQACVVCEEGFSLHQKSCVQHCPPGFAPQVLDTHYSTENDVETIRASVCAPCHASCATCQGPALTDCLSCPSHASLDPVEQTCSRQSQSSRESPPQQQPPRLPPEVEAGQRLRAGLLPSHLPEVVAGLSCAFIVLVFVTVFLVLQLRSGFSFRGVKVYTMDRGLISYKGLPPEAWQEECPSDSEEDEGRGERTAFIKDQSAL

As for CAETVVCCSMAGNASASA [HC2138], the “furin cleavage Z-score” value by setting is: (7.5 min) 0.723 (inactive); (15 min) 1.46; (30 min) 0.375 (inactive).
Regarding CALSRRLKRAAGNASASA [FS-460], the “furin cleavage Z-score” value reads like this: (7.5 min) 12.9 (active); (15 min) 10.6 (active); (30 min) 7.76 (active).
On to CARSKRQLRRAGNASASA [FS-2305], for which the “furin cleavage Z-score” value reads like this: (7.5 min) 5.77 (active); (15 min) 8.83 (active); (30 min) 9.3 (active).
In the same order, the values of CARSKRPPLVAGNASASA [FS-3085] are -1.04 (inactive), 1.04 and 0.266 (inactive).
Turning to CARSKRSRLLAGNASASA [FS-3208], the “furin cleavage Z-score” value runs as follows: (7.5 min) 2.35; (15 min) 5.37 (active); (30 min) 6.91 (active).
CARSKRRHRTAGNASASA [FS-3086]: the “furin cleavage Z-score” value (7.5 min) is 5.67 (active), the “furin cleavage Z-score” value (15 min) was 4.65 (active) and the “furin cleavage Z-score” value (30 min) was 6.42 (active).
For the sequence CARSKRSALRAGNASASA [FS-1930], the “furin cleavage Z-score” value was 8.67 (active) (7.5 min), 9.74 (active) (15 min) and 9.58 (active) (30 min).
Take CALPATQLRRAGNASASA [HC287]: the “furin cleavage Z-score” value by setting is: (7.5 min) -0.751 (inactive); (15 min) -1.22 (inactive); (30 min) -0.432 (inactive).
Consider CARSVRARLLAGNASASA [HC1623], for which the “furin cleavage Z-score” value by setting is: (7.5 min) -0.453 (inactive); (15 min) 0.839 (inactive); (30 min) -0.225 (inactive).
For CALTVTQLLRAGNASASA [HC1136] the same measures were -0.529 (inactive), 1.28 and -0.0718 (inactive).
Take CARSELSPLLAGNASASA [HC490]: the “furin cleavage Z-score” value (7.5 min) was 0.997 (inactive), the “furin cleavage Z-score” value (15 min) is -1.17 (inactive) and the “furin cleavage Z-score” value (30 min) is 0.877 (inactive).
Regarding CATPVNSWLGAGNASASA [HC1572], the “furin cleavage Z-score” value is, setting by setting: (7.5 min) -0.962 (inactive); (15 min) 0.658 (inactive); (30 min) -0.136 (inactive).
For CADQMWKCLIAGNASASA [HC963] the same measures were -0.00547 (inactive), 0.512 (inactive) and 0.111 (inactive).
CAEVPCHRASAGNASASA [HC2383]: the “furin cleavage Z-score” value is, setting by setting: (7.5 min) -0.108 (inactive); (15 min) 1.91; (30 min) 1.32.
In the case of CAMLVCGDDLAGNASASA [HC1527], the “furin cleavage Z-score” value (7.5 min) was -1.47 (inactive), the “furin cleavage Z-score” value (15 min) was -2.12 (inactive) and the “furin cleavage Z-score” value (30 min) is -1.71 (inactive).
Take CARSKRLMKRAGNASASA [FS-3264]: the “furin cleavage Z-score” value runs as follows: (7.5 min) 7.59 (active); (15 min) 8.33 (active); (30 min) 6.04 (active).
With CARSKRLLSDAGNASASA [FS-2524], the “furin cleavage Z-score” value is 1.69 (7.5 min), 0.376 (inactive) (15 min) and 1.96 (30 min).
Turning to CARMKRDTSLAGNASASA [FS-2354], the “furin cleavage Z-score” value is, setting by setting: (7.5 min) 12.7 (active); (15 min) 14.2 (active); (30 min) 10.6 (active).
Turning to CARSKRSTLLAGNASASA [FS-3171], the “furin cleavage Z-score” value by setting is: (7.5 min) 6.63 (active); (15 min) 9.65 (active); (30 min) 8.72 (active).
For CAAPITAYAQAGNASASA [HC674], the “furin cleavage Z-score” value runs as follows: (7.5 min) -1.65 (inactive); (15 min) -1.79 (inactive); (30 min) -0.691 (inactive).
With CARVPRKVQPAGNASASA [FS-3121], the “furin cleavage Z-score” value by setting is: (7.5 min) -0.302 (inactive); (15 min) 1.08; (30 min) 0.984 (inactive).
For CARVPRTVLPAGNASASA [FS-1801] the same measures were 1.52, 0.946 (inactive) and 3.87 (active).
For CARVRRAVLPAGNASASA [FS-2536] the same measures were 8.16 (active), 9.49 (active) and 9.52 (active).
As to CARVRRRGSPAGNASASA [FS-2108], the “furin cleavage Z-score” value by setting is: (7.5 min) -0.273 (inactive); (15 min) 2.05; (30 min) 2.
Regarding CATTQWQVLPAGNASASA [HC495], the “furin cleavage Z-score” value is, setting by setting: (7.5 min) -0.0417 (inactive); (15 min) 1.36; (30 min) 0.907 (inactive).
In the same order, the values of CARIARFVLPAGNASASA [FS-2683] are 2.58, 2.47 and 6.22 (active).
CAGIYRFVAPAGNASASA [HC909]: the “furin cleavage Z-score” value (7.5 min) is -1.23 (inactive), the “furin cleavage Z-score” value (15 min) was -0.739 (inactive) and the “furin cleavage Z-score” value (30 min) was -0.847 (inactive).
Consider CARIARVVLQAGNASASA [FS-2028], for which the “furin cleavage Z-score” value was -0.514 (inactive) (7.5 min), -0.914 (inactive) (15 min) and 1.2 (30 min).
For CARQGRGSDPAGNASASA [FS-2583] the same measures were -1.86 (inactive), -0.176 (inactive) and 0.17 (inactive).
In the same order, the values of CARVRRHSDPAGNASASA [FS-2406] are 10.2 (active), 8.54 (active) and 6.84 (active).
Consider CALVETWKKPAGNASASA [HC1309], for which the “furin cleavage Z-score” value is 0.819 (inactive) (7.5 min), 0.268 (inactive) (15 min) and -0.773 (inactive) (30 min).
As to CAGIPFVSCQAGNASASA [HC1163], the “furin cleavage Z-score” value is, setting by setting: (7.5 min) -0.0749 (inactive); (15 min) 0.44 (inactive); (30 min) -1.36 (inactive).
Regarding CATREVPCHRAGNASASA [HC2438], the “furin cleavage Z-score” value (7.5 min) is 0.921 (inactive), the “furin cleavage Z-score” value (15 min) was 2.06 and the “furin cleavage Z-score” value (30 min) came to 2.03.
In the same order, the values of CALINVRKRNAGNASASA [FS-1357] are 0.912 (inactive), 2.51 and 1.58.
For CALGIRSFRNAGNASASA [TR6], the “furin cleavage Z-score” value (7.5 min) is 1.49, the “furin cleavage Z-score” value (15 min) was 1.8 and the “furin cleavage Z-score” value (30 min) was -0.165 (inactive).
For CAVGIYLLPNAGNASASA [HC1662] the same measures were 0.402 (inactive), 0.33 (inactive) and -0.482 (inactive).
Regarding CAKGGRRSRNAGNASASA [FS-340], the “furin cleavage Z-score” value (7.5 min) is 4.05 (active), the “furin cleavage Z-score” value (15 min) was 5.15 (active) and the “furin cleavage Z-score” value (30 min) was 6.68 (active).
Turning to CADPRRRSRNAGNASASA [HC216], the “furin cleavage Z-score” value is 4.59 (active) (7.5 min), 5.65 (active) (15 min) and 5.55 (active) (30 min).
Take CALGGRRKRNAGNASASA [FS-1356]: the “furin cleavage Z-score” value (7.5 min) was 11.1 (active), the “furin cleavage Z-score” value (15 min) is 12.5 (active) and the “furin cleavage Z-score” value (30 min) was 7.53 (active).
For CAKGGRKPARAGNASASA [HC1446], the “furin cleavage Z-score” value was -0.269 (inactive) (7.5 min), -0.328 (inactive) (15 min) and -1.51 (inactive) (30 min).
Regarding CAPDLGVRVCAGNASASA [HC1452], the “furin cleavage Z-score” value reads like this: (7.5 min) -1.67 (inactive); (15 min) -0.653 (inactive); (30 min) -0.786 (inactive).
In the case of CARFDRSSGPAGNASASA [FS-3220], the “furin cleavage Z-score” value by setting is: (7.5 min) -0.295 (inactive); (15 min) 1.66; (30 min) 0.428 (inactive).
For the sequence CARFRRDLVKAGNASASA [FS-1892], the “furin cleavage Z-score” value is, setting by setting: (7.5 min) 3.6 (active); (15 min) 6.06 (active); (30 min) 7.08 (active).
In the same order, the values of CARFRREVEKAGNASASA [FS-2490] are 9.16 (active), 8.26 (active) and 9.23 (active).
Take CARVFRQVEKAGNASASA [FS-2386]: the “furin cleavage Z-score” value is, setting by setting: (7.5 min) -1.6 (inactive); (15 min) -2.06 (inactive); (30 min) -1.6 (inactive).
As for CARFDRSVEKAGNASASA [FS-2013], the “furin cleavage Z-score” value reads like this: (7.5 min) 2.17; (15 min) 0.744 (inactive); (30 min) 3.51 (active).
